# High-throughput results: PubChem BioAssay, Sanford-Burnham Center for Chemical Genomics
# Only some compounds are listed: those with a hit (about 28% of all), similar ones and a draw of the others.
# CYP2C9 inhib: blockers of cytochrome P450 2C9 activity – biochemical, luminescence, ADME assay, primary screen. P11712. CYP2C9 Supersomes, luciferin-H conversion. inhibition, % at 5 µM. 96,000 tested, 20% active;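 active = blocking of liver enzyme CYP2C9 beyond about 50% at 5 µM, limit read from the data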
# CYP2C19 activ: human CYP2C19 activators, primary screen, biochemical, luminescence. Cytochrome P450 2C19 (Homo sapiens), P33261. recombinant CYP2C19, luciferin-H EGE luminescence; active compounds read high; 0 = fully inhibited enzyme, 1 = untreated enzyme. activation factor at 5 µM. 96,000 tested, under 10 active. AID 1025, 2008;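 active = activation factor of at least 2 at 5 µM in the primary screen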;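 also: 0 = wells with 2.5 mM tranylcypromine and 1 = vehicle-only wells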
# Target sequence (P33261 whole entry, looked up): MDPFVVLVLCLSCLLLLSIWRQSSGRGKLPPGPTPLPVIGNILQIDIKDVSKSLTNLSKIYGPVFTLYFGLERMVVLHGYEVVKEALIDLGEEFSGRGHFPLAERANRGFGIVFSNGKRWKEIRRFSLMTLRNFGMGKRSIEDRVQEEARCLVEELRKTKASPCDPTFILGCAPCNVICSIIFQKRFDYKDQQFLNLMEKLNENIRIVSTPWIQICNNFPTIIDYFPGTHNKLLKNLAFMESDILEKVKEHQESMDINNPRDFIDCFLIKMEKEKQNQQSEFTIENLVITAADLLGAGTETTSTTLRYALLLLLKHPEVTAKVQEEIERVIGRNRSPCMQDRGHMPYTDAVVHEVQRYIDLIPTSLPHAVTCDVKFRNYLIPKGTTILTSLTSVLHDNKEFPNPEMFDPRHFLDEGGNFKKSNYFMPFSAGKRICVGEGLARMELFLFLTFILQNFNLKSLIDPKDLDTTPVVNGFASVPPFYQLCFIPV
# Mac1 fbg inh: inhibitors of CD11b/CD18 adhesion to fibrinogen, primary screen, K562 cells, luminescence; Integrin beta-2 (Homo sapiens) + Integrin alpha-M (Homo sapiens), P05107+P11215; ATPlite luminescence; Mn2+ added to activate the integrin; inhibition, % at 10 µM; 93,000 tested, 0.54% active;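 active = primary inhibition of 50% or more at 10 µM, then 40% or more on retest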
# CD11b adhes enh: enhancers of CD11b/CD18 adhesion to fibrinogen, primary screen, K562 cells, luminescence; Integrin beta-2 (Homo sapiens) + Integrin alpha-M (Homo sapiens), P05107+P11215; ATPlite luminescence; activation, % at 10 µM; 93,000 tested, 0.07% active; AID 1499, 2009;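 active = 10 µM primary screen giving 50% or more activity, confirmed by 40% or more on retest at that dose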
# CYP2C19 inhib: blockers of cytochrome P450 2C19 activity – biochemical, luminescence, ADME assay, primary screen. P33261. CYP2C19 Supersomes, luciferin-H EGE luminescence, 30 min. inhibition, % at 5 µM. 96,000 tested, 21% active;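 active = CYP2C19 inhibition above a set limit at 5 µM in the primary screen, cut at about 50% in these data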;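 also: plate controls were negative control wells for no effect and 2.5 mM tranylcypromine positive control for full effect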
# CYP2C9 activ: human CYP2C9 activators, primary screen, biochemical, luminescence; Cytochrome P450 2C9 (Homo sapiens), P11712; activation factor at 5 µM; recombinant CYP2C9, luciferin-H conversion; active compounds read high; factor 1 = untreated enzyme, 0 = blocked; 96,000 tested, 1.4% active;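 active = activation factor of 2 or more for CYP2C9 at a 5 µM dose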;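 also: 0 = sulfaphenazole-blocked wells and 1 = vehicle-only wells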
# Active calls of the source: *; · = no result shown.
SMILES,CYP2C9 inhib,CYP2C19 activ,Mac1 fbg inh,CD11b adhes enh,CYP2C19 inhib,CYP2C9 activ
Cc1ccc(NCc2nnc(SCc3ccc(C#N)cc3)n2Cc2ccco2)c(C)c1,94*,0.1,-2,3,92*,0.1
CCCCC(=O)Nc1cccc(NC(=O)c2ccc(Br)o2)c1,93*,0.3,7,3,70*,0.1
c1ccc(-c2csc3ncnc(NCCN4CCOCC4)c23)cc1,11,0.8,33,-3,20,0.9
NC(=O)c1oc2ccccc2c1NC(=O)CCc1ccccc1,-124,0.2,-3,-5,82*,2.2*
O=C(Nc1ccc(N2CCN(C(=O)c3ccc(Cl)cc3)CC2)cc1)c1cccnc1,10,0.8,·,·,17,0.9
O=C(COc1ncnc2ccccc12)N1CCN(S(=O)(=O)c2ccc(Cl)cc2)CC1,33,0.9,8,-1,10,0.7
CCOc1cc(C)nc(N2CCN(C3CCCCC3)CC2)n1,42,0.4,-17,1,62*,0.6
CCOC(=O)N1CCN(C(=O)c2cnn3ccccc23)CC1,5,0.6,-16,-3,43,0.9
COc1cc(OC)cc(-c2cc3nc(C)c(CCC(=O)NC(C)CCc4ccco4)c(C)n3n2)c1 (stereo not drawn),46,0.5,-21,24,50,0.5
CCOc1ccc(N(CC(=O)Nc2ccc(C)cc2)S(=O)(=O)c2c(C)noc2C)cc1,18,1.1,-13,2,-10,0.8
O/N=C/CCn1c(=S)sc2ccccc21,-409,0.5,-15,3,50,5.1*
CC(=O)c1c(C)[nH]c(C(=O)OCC(=O)Nc2cc(C(F)(F)F)ccc2N2CCOCC2)c1C,58*,0.7,3,5,35,0.4
O=C(NCCc1cccs1)C1CC(c2c(Cl)cccc2Cl)=NO1 (stereo not drawn),-124,0.4,·,·,60*,2.2*
Cc1[nH]c2ccccc2c1/C=N/n1cnnc1,20,0.5,4,1,46,0.8
Cn1c(C(=O)N2CCN(c3ncccn3)CC2)cc2c(=O)n(C)c3ccccc3c21,93*,0.8,2,-4,17,0.1
O=C(Nc1ccc2nc(-c3ccco3)c(-c3ccco3)nc2c1)N1CCCCCC1,5,1,-50,55,-2,1
COc1cc(/C=C2/SC(=S)NC2=O)ccc1OS(=O)(=O)c1ccc(C)cc1,·,·,92*,-5,·,·
Cc1ccc2c(c1)c1cccc3c1n2CCN3CCC(N)=O,74*,0.7,0,28,31,0.3
Cc1ccc(CN2CN(S(=O)(=O)c3cccs3)c3nc4ccccc4nc32)cc1,56*,1.1,36,-5,-6,0.4
Cc1ccc(C)c(C(=O)CSc2nnnn2C(C)C)c1,38,0.3,-21,-3,66*,0.6
S=C(NCc1ccccc1)NCC1COc2ccccc2O1 (stereo not drawn),81*,0.1,-14,0,93*,0.2
Cc1c(Cl)c([N+](=O)[O-])nn1CC(=O)NC(C)C1CC2CCC1C2 (stereo not drawn),24,0.4,0,-2,59*,0.8
COc1cc(Nc2nnc(C)s2)c(Cl)cc1Cl,9,0.8,2,-2,21,0.9
CCOC(=O)c1nn(-c2ccc(C)cc2)cc1O,31,0.4,-49,-1,61*,0.7
Cc1cc(C)c(S(=O)(=O)N(C)CC(=O)N2CCCCC2)c(C)c1,-185,0.6,-4,0,44,2.9*
SMILES,CYP2C9 inhib,CYP2C19 activ,Mac1 fbg inh,CD11b adhes enh,CYP2C19 inhib,CYP2C9 activ
O=C(CN1CCC(n2nnc3cc(F)ccc32)CC1)NC1CC1,5,0.9,-17,-4,9,1
CCCSc1nnc(NC(=O)c2sc3nc(-c4cccs4)ccc3c2N)s1,53*,0.6,31,75,36,0.5
COC(=O)C1CSC(C(=O)OC)N1C(=O)Nc1ccc(Cl)c(Cl)c1 (stereo not drawn),67*,0.4,18,-1,61*,0.3
Cc1ccc(-n2c(C)cc(C(=S)N3CCOCC3)c2C)cc1C,37,0.1,·,·,87*,0.6
CCOc1ccccc1C(=O)N1CCC(n2nnc3cc(C(F)(F)F)ccc32)CC1,53*,0.3,-24,8,68*,0.5
O=C(NCc1ccccc1)c1ccc(CS(=O)(=O)c2ccccc2)o1,42,0.7,3,-4,30,0.6
COc1ccc(NC(=S)N(CCc2nc3cc(C)c(C)cc3[nH]2)Cc2cccnc2)cc1,45,0.8,·,·,24,0.6
Cc1c2cnn(CC(=O)Nc3cccc(C(F)(F)F)c3)c(=O)c2c(C)n1Cc1ccccc1F,·,·,-10,1,·,·
COc1ccc(OCCOC(=O)c2cccs2)cc1,73*,0.2,-22,0,84*,0.3
COc1cc(NC(=O)COC(=O)c2nc3nc(C)cc(C)n3n2)cc(OC)c1,10,1,·,·,-3,0.9
COC(=O)c1cc(NC(=O)CN(c2ccc3c(c2)OCO3)S(C)(=O)=O)ccc1Cl,93*,0.1,-14,-1,93*,0.1
COCCSc1ccccc1C(=O)NCc1ccco1,-10,0.8,-3,-3,24,1.1
COc1ccccc1-n1nc(C(=O)O)c2ccccc2c1=O,-8,1,-16,5,-3,1.1
Cc1ccc2cc(C#N)c(SCC(=O)NCc3ccco3)nc2c1,75*,0.9,-11,-3,11,0.2
O=C1NCCCC1C(=O)N1CCN(C(=O)C2CCCNC2=O)CC1 (stereo not drawn),-10,1.2,-3,-2,-17,1.1
CCOc1ccccc1N1CC(O)=C(c2nc3ccccc3s2)C1=N,58*,0.4,15,-4,59*,0.4
CCc1ccc(/C=C2/SC(=S)N(CC(=O)Nc3nc4ccccc4s3)C2=O)cc1,53*,0.9,·,·,15,0.5
COc1ccc(S(=O)(=O)N2CCC(C(=O)NCc3ccco3)CC2)cc1,-82,1.1,17,1,-8,1.8
CCCc1cc(C(=O)NCCc2ccccc2)no1,40,0.4,-15,3,63*,0.6
N#Cc1ccc(Oc2ccc(/C=N/O)cn2)cc1,-11,0.7,-17,1,26,1.1
O=C1NCCN1C(=O)C12CC3CC(CC(C3)C1)C2,22,0.9,·,·,9,0.8
O=C(CN1CCN(S(=O)(=O)c2ccccc2)CC1)Nc1ccc2c(c1)OCO2,29,0.5,-2,5,49,0.7
